Holding throughout (conditions): Compound concentration 20.0 uM, Protein concentration 2.0 uM, Result type QC Liability
In assay [1] the target is Tyrosine-protein kinase ABL1 (Homo sapiens) (UniProt P00519).
Assay [2] has as its target Cyclin-dependent kinase 2 (Homo sapiens) (UniProt P24941).
Assay [3] deals with Casein kinase I isoform delta (Homo sapiens) (UniProt P48730).
The target of assay [4] is Glycogen synthase kinase-3 beta (Homo sapiens) (UniProt P49841).
Assay [5] concerns the target Mitogen-activated protein kinase 1 (Homo sapiens) (UniProt P28482).
In assay [6] the target is T1, Aurora kinase A (Homo sapiens) (UniProt O14965).
T1 sequence (whole entry): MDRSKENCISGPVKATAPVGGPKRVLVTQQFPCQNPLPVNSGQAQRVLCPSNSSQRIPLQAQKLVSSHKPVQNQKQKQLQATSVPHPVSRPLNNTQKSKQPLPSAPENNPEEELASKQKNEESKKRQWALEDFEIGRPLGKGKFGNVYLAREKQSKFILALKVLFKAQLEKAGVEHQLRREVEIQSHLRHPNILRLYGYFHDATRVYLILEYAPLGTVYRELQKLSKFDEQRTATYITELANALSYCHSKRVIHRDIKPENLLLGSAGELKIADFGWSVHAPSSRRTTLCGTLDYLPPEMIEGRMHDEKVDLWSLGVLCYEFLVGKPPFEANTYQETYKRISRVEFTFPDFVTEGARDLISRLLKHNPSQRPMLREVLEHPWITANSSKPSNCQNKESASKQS

Structures are written as SMILES.

Sequence of Glycogen synthase kinase-3 beta (Homo sapiens) (P49841 whole entry, looked up): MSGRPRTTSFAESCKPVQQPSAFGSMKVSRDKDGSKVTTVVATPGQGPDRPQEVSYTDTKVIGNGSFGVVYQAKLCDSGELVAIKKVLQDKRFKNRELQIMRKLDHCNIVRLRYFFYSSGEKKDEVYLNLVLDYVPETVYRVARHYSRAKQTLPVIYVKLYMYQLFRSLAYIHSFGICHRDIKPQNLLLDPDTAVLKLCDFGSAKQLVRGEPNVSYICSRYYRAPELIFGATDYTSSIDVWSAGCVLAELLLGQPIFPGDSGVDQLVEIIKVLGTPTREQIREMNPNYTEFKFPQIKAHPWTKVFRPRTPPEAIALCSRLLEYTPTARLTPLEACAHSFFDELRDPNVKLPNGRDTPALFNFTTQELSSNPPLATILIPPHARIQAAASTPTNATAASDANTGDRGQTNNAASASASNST
Sequence of Casein kinase I isoform delta (Homo sapiens) (P48730 whole entry, looked up, canonical isoform): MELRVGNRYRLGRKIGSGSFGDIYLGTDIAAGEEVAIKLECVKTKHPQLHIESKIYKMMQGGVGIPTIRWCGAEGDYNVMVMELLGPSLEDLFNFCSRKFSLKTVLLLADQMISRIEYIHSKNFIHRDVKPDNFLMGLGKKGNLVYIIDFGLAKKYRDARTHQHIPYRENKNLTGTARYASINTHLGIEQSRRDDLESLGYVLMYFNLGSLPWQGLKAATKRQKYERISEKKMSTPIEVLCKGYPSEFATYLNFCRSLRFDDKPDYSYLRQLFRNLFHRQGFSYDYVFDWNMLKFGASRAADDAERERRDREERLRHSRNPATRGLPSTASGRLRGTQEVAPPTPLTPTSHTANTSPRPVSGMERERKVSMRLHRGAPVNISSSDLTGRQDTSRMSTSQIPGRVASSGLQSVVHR
Sequence of Tyrosine-protein kinase ABL1 (Homo sapiens) (P00519 whole entry): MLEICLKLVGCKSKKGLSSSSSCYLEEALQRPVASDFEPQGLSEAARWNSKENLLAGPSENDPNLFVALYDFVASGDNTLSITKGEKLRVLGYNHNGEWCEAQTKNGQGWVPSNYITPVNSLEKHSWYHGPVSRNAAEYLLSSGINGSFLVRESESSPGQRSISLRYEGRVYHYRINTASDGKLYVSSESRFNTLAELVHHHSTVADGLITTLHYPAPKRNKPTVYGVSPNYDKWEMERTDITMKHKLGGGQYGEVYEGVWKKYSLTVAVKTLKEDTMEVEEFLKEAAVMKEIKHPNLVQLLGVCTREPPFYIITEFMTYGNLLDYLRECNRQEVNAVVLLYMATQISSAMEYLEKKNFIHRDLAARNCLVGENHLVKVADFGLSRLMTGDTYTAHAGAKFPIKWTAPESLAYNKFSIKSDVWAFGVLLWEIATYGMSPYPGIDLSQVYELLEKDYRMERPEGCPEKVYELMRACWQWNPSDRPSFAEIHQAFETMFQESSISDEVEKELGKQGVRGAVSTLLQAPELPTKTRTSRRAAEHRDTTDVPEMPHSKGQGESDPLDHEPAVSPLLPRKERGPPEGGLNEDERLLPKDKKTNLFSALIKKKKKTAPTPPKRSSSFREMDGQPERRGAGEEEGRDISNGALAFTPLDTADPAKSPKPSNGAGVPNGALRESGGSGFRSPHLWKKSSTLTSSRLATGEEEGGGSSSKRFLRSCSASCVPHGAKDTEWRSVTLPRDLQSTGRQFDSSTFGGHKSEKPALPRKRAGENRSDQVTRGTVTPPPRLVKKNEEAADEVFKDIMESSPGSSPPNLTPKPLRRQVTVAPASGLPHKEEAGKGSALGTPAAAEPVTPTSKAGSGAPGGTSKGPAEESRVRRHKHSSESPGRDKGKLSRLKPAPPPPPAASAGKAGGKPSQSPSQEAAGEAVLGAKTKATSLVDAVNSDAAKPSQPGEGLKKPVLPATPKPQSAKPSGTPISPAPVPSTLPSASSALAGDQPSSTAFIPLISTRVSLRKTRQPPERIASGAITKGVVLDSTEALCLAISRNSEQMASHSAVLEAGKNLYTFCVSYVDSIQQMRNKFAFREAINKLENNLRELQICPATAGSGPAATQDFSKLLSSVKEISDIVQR
Sequence of Mitogen-activated protein kinase 1 (Homo sapiens) (P28482 whole entry): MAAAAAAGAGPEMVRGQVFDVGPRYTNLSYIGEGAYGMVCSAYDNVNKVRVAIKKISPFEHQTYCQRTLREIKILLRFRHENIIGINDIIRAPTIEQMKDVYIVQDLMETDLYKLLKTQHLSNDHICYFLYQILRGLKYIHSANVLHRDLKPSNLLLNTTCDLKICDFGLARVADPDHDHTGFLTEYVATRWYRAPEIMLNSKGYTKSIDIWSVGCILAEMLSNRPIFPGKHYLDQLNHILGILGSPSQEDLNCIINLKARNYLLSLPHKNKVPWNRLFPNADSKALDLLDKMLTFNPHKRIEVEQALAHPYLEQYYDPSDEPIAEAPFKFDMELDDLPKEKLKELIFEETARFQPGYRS

Consider `C#Cc1cnc2[nH]cc(-c3cccc4c3CCN4C(=O)[C@@H]3CCCN3C#N)c2c1`, for which the shift in melting temperature (ΔTm) came out at 5.17 °C in assay [1]; 1.31 °C in assay [2]; 2.51 °C in assay [3]; 2.99 °C in assay [4]; 0.55 °C in assay [5]; 4.94 °C in assay [6].

Consider `C[C@H](CCC(=O)O)[C@H]1CC[C@H]2[C@@H]3[C@H](O)C[C@@H]4C[C@H](O)CC[C@]4(C)[C@H]3C[C@H](O)[C@]12C`, for which the ΔTm in assay [1] was 0.17 °C; in assay [2] it was 0.08 °C; in assay [3], 0.33 °C; in assay [4], -0.66 °C; in assay [5], 0.4 °C; in assay [6], -1.53 °C.

Regarding `CC/C(=C(\c1ccccc1)c1ccc(OCCN(C)C)cc1)c1ccccc1`, the ΔTm in assay [1] is -1.51 °C; in assay [2], -1.86 °C; in assay [3], 0.3 °C; in assay [4] it was -1.42 °C; in assay [5], -0.3 °C; in assay [6] it was -2.91 °C.

With `CC(=O)Nc1cccc(-n2c(=O)n(C3CC3)c(=O)c3c(Nc4ccc(I)cc4F)n(C)c(=O)c(C)c32)c1`, the ΔTm in assay [1] was -0.1 °C; in assay [2], 0.48 °C; in assay [3], 0.23 °C; in assay [4], -0.51 °C; in assay [5], 0.29 °C; in assay [6], -0.21 °C.

As to `COc1cc(C)c(S(=O)(=O)N(C)CCC(=O)N[C@H]2CC[C@@H](N3CCC4CN(C)CC4C3)CC2)c(C)c1` (stereo not given in full), the ΔTm in assay [1] is 0.38 °C; in assay [2], -0.04 °C; in assay [3] it was 0.64 °C; in assay [4], 0.15 °C; in assay [5], 0.83 °C; in assay [6], -0.36 °C.

Consider `CO[C@H]1C[C@@H]2CC[C@@H](C)[C@@](O)(O2)C(=O)C(=O)N2CCCC[C@H]2C(=O)O[C@H]([C@H](C)C[C@@H]2CC[C@@H](O)[C@H](OC)C2)CC(=O)[C@H](C)/C=C(\C)[C@@H](O)[C@@H](OC)C(=O)[C@H](C)C[C@H](C)/C=C/C=C/C=C/1C`, for which the ΔTm in assay [1] was 0.32 °C; in assay [2], -0.19 °C; in assay [3] it was -0.1 °C; in assay [4], -0.7 °C; in assay [5] it was -0.72 °C; in assay [6], -0.26 °C.

Take `CC(=O)N1CCC(c2ccc(C(=O)NC3=NCCN3)cc2C(F)(F)F)CC1`: the ΔTm is 0.33 °C in assay [1]; 0.15 °C in assay [2]; 0.3 °C in assay [3]; -0.03 °C in assay [4]; 0.1 °C in assay [5]; -0.15 °C in assay [6].

For the compound `CN1CCCN(C(=O)c2cccc(-c3ccc(/C=C4/C(=O)Nc5ccc(Cl)cc54)o3)c2)CC1`, the ΔTm is 1.94 °C in assay [1]; 2.38 °C in assay [2]; 2.04 °C in assay [3]; 5.85 °C in assay [4]; -0.12 °C in assay [5]; 1.88 °C in assay [6].

As for `Cc1cc(-c2nc(-c3ccc(OC(F)(F)F)cc3)no2)nn1Cc1ccnc(N2CCN(C3CC3)CC2)c1`, the ΔTm was 0.32 °C in assay [1]; 0.39 °C in assay [2]; -1.88 °C in assay [3]; -5.07 °C in assay [4]; 0.34 °C in assay [5]; -3.42 °C in assay [6].

`CCS(=O)(=O)Nc1cccc(Oc2cncc(Nc3ccc(I)cc3F)c2C(N)=O)c1`: the ΔTm was 0.95 °C in assay [1]; 0.72 °C in assay [2]; -0.53 °C in assay [3]; -0.71 °C in assay [4]; -2.21 °C in assay [5]; 1.45 °C in assay [6].

Consider `CCO[C@@H](Cc1ccc(OCCc2ccc(OS(C)(=O)=O)cc2)cc1)C(=O)O`, for which the ΔTm was 0.03 °C in assay [1]; 0.41 °C in assay [2]; -0.31 °C in assay [3]; -0.58 °C in assay [4]; 0.21 °C in assay [5]; 0.09 °C in assay [6].

Consider `CC(C)N1CCN(Cc2cnc(-c3cc(-c4cccc5[nH]ccc45)cc4[nH]ncc34)o2)CC1`, for which the ΔTm was 2.44 °C in assay [1]; 0.6 °C in assay [2]; 1.32 °C in assay [3]; 3.63 °C in assay [4]; 0.24 °C in assay [5]; 4.96 °C in assay [6].

`COc1cc(-c2cn(C)c(=O)c3cnccc23)cc(OC)c1CN(C)C`: the ΔTm in assay [1] was 0.24 °C; in assay [2], 0.43 °C; in assay [3], 0.32 °C; in assay [4], 0.06 °C; in assay [5], 0.23 °C; in assay [6] it was 0.56 °C.

For `Cc1csc(-c2nnc(Nc3ccc(Oc4ncccc4-c4ccnc(N)n4)cc3)c3ccccc23)c1`, the ΔTm in assay [1] was 7.01 °C; in assay [2] it was 0.42 °C; in assay [3] it was 0.58 °C; in assay [4], -4.11 °C; in assay [5], 4.87 °C; in assay [6], 13.8 °C.

As to `O=C(O)CCCCN(CCc1cc(F)ccc1OCc1ccc(-c2ccc(C(F)(F)F)cc2)cc1)Cc1ccc(C(=O)O)cc1`, the ΔTm is 0.64 °C in assay [1]; -0.19 °C in assay [2]; 0.21 °C in assay [3]; -1.11 °C in assay [4]; -0.69 °C in assay [5]; 0.32 °C in assay [6].

Regarding `CC(C)c1nc2c(c3c1[C@@H](c1ccc(C(F)(F)F)cc1)OC31CCOCC1)[C@@H](O)CC(C)(C)C2`, the ΔTm is -0.41 °C in assay [1]; 0.52 °C in assay [2]; 0.25 °C in assay [3]; -1.28 °C in assay [4]; -0.13 °C in assay [5]; -0.38 °C in assay [6].

On to `Cc1nc2ccc(Oc3ccc(F)cc3)cc2c(=O)n1C[C@H]1CCCN(C(C)C)C1`, for which the ΔTm was 0.92 °C in assay [1]; 0.32 °C in assay [2]; 0.35 °C in assay [3]; -0.38 °C in assay [4]; 0.41 °C in assay [5]; 0.12 °C in assay [6].

For `CCN1C(=O)/C(=C(\NC2CCN(C)CC2)c2ccc3c(c2)OCO3)c2cc(C(C)=O)ccc21`, the ΔTm was found to be 0.4 °C in assay [1]; 0.54 °C in assay [2]; 1.8 °C in assay [3]; 0.62 °C in assay [4]; 0.05 °C in assay [5]; 0.02 °C in assay [6].

Regarding `CCCS(=O)(=O)N[C@H]1C[C@@H](N(C)c2ncnc3[nH]ccc23)C1`, the ΔTm in assay [1] was 1.02 °C; in assay [2], 0.96 °C; in assay [3], 0.73 °C; in assay [4], 1.39 °C; in assay [5] it was 0.29 °C; in assay [6], 3.25 °C.

With `Cc1cc(CN)cc(C)c1-c1ncn(C)c1-c1ccnc2cc(F)ccc12`, the ΔTm in assay [1] is -0.08 °C; in assay [2], 0.32 °C; in assay [3] it was 0.37 °C; in assay [4] it was -0.11 °C; in assay [5], 0.29 °C; in assay [6] it was 0.25 °C.

As for `O=C(NCCS(=O)(=O)c1ccc(C(F)(F)F)cn1)c1ccc(Cl)cc1`, the ΔTm in assay [1] is 0 °C; in assay [2], 0.73 °C; in assay [3], 0.23 °C; in assay [4], -1.08 °C; in assay [5] it was 0.3 °C; in assay [6] it was -0.52 °C.

`COc1cc(-c2cncc(-c3ccc(N4CCN(C(C)C)CC4)cc3)c2C)cc(F)c1C(N)=O`: the ΔTm in assay [1] was 1.79 °C; in assay [2] it was 0.61 °C; in assay [3], 0.92 °C; in assay [4] it was 1.06 °C; in assay [5], 0.21 °C; in assay [6], -0.31 °C.

For the compound `COc1cc(C(=O)O)ncc1C#Cc1ccccc1NS(=O)(=O)c1cccc2c(N(C)C)ccnc12`, the ΔTm was 0.14 °C in assay [1]; -0.3 °C in assay [2]; 0.08 °C in assay [3]; -0.76 °C in assay [4]; 0.42 °C in assay [5]; 0.72 °C in assay [6].

As to `CCN1C(=O)N(c2c(F)c(OC)cc(OC)c2F)Cc2cnc3[nH]c(CN4CCOCC4)cc3c21`, the ΔTm is 0.38 °C in assay [1]; 6.96 °C in assay [2]; 0.58 °C in assay [3]; -0.33 °C in assay [4]; 0.45 °C in assay [5]; 1.85 °C in assay [6].

On to `CSc1ccc(C[C@@H](C)C(=O)O)cc1Nc1nc(N2CC[C@H](N(C)C)C2)cc(C(F)F)c1C#N`, for which the thermal shift (ΔTm) is 0.42 °C in assay [1]; 0.56 °C in assay [2]; 0.3 °C in assay [3]; 0.05 °C in assay [4]; 0.24 °C in assay [5]; 0.19 °C in assay [6].

The term ΔTm denotes the change in melting temperature against a reference sample.

The values above are taken from ChEMBL document CHEMBL5308504, “Tm Shift (DSF) assay results for EUbOPEN Chemogenomics Library” (2023).
